CYP2C19 act – human CYP2C19 activators, primary screen, biochemical, luminescence | Cytochrome P450 2C19 (Homo sapiens), P33261 | recombinant CYP2C19, luciferin-H EGE luminescence; active compounds read high; 0 = fully inhibited enzyme, 1 = untreated enzyme | activation factor at 5 µM | 96,000 tested, under 10 active;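 active = activation factor of at least 2 at 5 µM in the primary screen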;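 also: 0 = wells with 2.5 mM tranylcypromine and 1 = vehicle-only wells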
PLK1 inh – human PLK1 kinase inhibitors, primary screen, biochemical, TR-FRET; hit rate 0.53% among 97,000; Serine/threonine-protein kinase PLK1 (Homo sapiens), P53350; inhibition, % at 10 µM; recombinant PLK1 kinase, TR-FRET peptide phosphorylation;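 active = inhibition of 50% or more in the single-concentration screen; inactive = inhibition below 50%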;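 also: 0% = DMSO max control and 100% = H-89 dihydrochloride min control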
CYP2C9 inhib – blockers of cytochrome P450 2C9 activity – biochemical, luminescence, ADME assay, primary screen; P11712; CYP2C9 Supersomes, luciferin-H conversion; inhibition, % at 5 µM; hit rate 20% among 96,000;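 active = blocking of liver enzyme CYP2C9 beyond about 50% at 5 µM, limit read from the data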
Target sequence (P11712 whole entry, looked up): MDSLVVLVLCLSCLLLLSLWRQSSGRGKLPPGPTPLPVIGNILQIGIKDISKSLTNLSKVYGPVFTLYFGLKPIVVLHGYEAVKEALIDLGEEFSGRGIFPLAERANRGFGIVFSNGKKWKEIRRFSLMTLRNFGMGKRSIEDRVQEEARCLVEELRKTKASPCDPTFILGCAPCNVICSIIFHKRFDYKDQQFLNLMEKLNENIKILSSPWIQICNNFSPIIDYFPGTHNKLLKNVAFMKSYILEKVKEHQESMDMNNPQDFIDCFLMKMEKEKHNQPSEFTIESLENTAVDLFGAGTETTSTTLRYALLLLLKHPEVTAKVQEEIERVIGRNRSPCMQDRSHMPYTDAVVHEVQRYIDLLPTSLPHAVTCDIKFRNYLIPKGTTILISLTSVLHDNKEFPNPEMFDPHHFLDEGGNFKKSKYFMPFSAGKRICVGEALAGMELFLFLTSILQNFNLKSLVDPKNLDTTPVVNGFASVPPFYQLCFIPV
CYP2C19 inh – blockers of cytochrome P450 2C19 activity – biochemical, luminescence, ADME assay, primary screen; P33261; CYP2C19 Supersomes, luciferin-H EGE luminescence, 30 min; inhibition, % at 5 µM; hit rate 21% among 96,000; AID 778, 2007;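 active = CYP2C19 inhibition above a set limit at 5 µM in the primary screen, cut at about 50% in these data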;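 also: plate controls were negative control wells for no effect and 2.5 mM tranylcypromine positive control for full effect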
PLK1 PBD inh – Plk1 polo box domain binding inhibitors, primary screen, biochemical, fluorescence polarization; Serine/threonine-protein kinase PLK1 (Homo sapiens), P53350; Plk1 PBD phosphopeptide binding; inhibition, %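 (tested at about 20 µM)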; hit rate 0.13% among 97,000; AID 693, 2007; in the data active = inhibition above about 34%, passing the limit was not always enough
CYP2C9 activ – human CYP2C9 activators, primary screen, biochemical, luminescence. Cytochrome P450 2C9 (Homo sapiens), P11712. recombinant CYP2C9, luciferin-H conversion; active compounds read high; factor 1 = untreated enzyme, 0 = blocked. activation factor at 5 µM. hit rate 1.4% among 96,000;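 active = activation factor of 2 or more for CYP2C9 at a 5 µM dose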;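 also: 0 = sulfaphenazole-blocked wells and 1 = vehicle-only wells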
Active calls of the source: *. Most compounds without a hit are left out; they make up all but 28% or so of the library.

What do the screens show for `CCOC(=O)N=S(=O)(Oc1ccc([N+](=O)[O-])cc1)c1ccc(Cl)cc1` (stereo not drawn)?
PLK1 inh: -14; PLK1 PBD inh: 9

What do the screens show for `COc1ccc(/C=N/NC(=O)c2[nH]ncc2Br)c(OC)c1`?
CYP2C19 act: 0.6; PLK1 inh: -14; CYP2C9 inhib: -105; CYP2C19 inh: 36; PLK1 PBD inh: 27; CYP2C9 activ: 2*

How did Cc1cc(C)n(C(=O)c2ccc(S(=O)(=O)NCC3CCCO3)cc2)n1 (stereo not drawn) do in these assays?
CYP2C19 act: 0.7; PLK1 inh: -13; CYP2C9 inhib: 58*; CYP2C19 inh: 33; PLK1 PBD inh: -10; CYP2C9 activ: 0.4

Results for Cc1ccc(C(=O)C(OC(=O)CN2C(=O)c3ccccc3C2=O)c2ccccc2)cc1C (stereo not drawn) ?
CYP2C19 act: 0.7; PLK1 inh: 0; CYP2C9 inhib: -96; CYP2C19 inh: 26; PLK1 PBD inh: -15; CYP2C9 activ: 2*

How did COc1ccccc1N1CCN(C(=O)C2CCN(S(=O)(=O)c3ccc(Cl)cc3)CC2)CC1 do in these assays?
CYP2C19 act: 0.8; PLK1 inh: -3; CYP2C9 inhib: 21; CYP2C19 inh: 20; PLK1 PBD inh: -22; CYP2C9 activ: 0.8

What do the screens show for `COc1ccccc1N1CSC2=C(C#N)C(c3ccc(SC)cc3)CC(=O)N2C1` (stereo not drawn)?
CYP2C19 act: 0.7; PLK1 inh: -2; CYP2C9 inhib: 88*; CYP2C19 inh: 34; PLK1 PBD inh: -28; CYP2C9 activ: 0.1

Results for COCCNC(=O)c1ccc2ccccc2n1 ?
CYP2C19 act: 0.8; PLK1 inh: -10; CYP2C9 inhib: 11; CYP2C19 inh: 24; PLK1 PBD inh: -57; CYP2C9 activ: 0.9

How did CCOc1cc(-c2cc(-c3ccc(C)cc3)nc(N)c2C#N)ccc1O do in these assays?
CYP2C19 act: 0.6; PLK1 inh: -4; CYP2C9 inhib: 84*; CYP2C19 inh: 40; PLK1 PBD inh: -31; CYP2C9 activ: 0.2

How did O=C(O)CCCCC1SCC2NC(=O)NC21 (stereo not drawn) do in these assays?
CYP2C19 act: 1.1; PLK1 inh: -10; CYP2C9 inhib: 1; CYP2C19 inh: -5; PLK1 PBD inh: -20; CYP2C9 activ: 1

Results for CC(NC(=O)C1CC2CCCC(C1)C2=O)c1ccccc1 (stereo not drawn) ?
CYP2C19 act: 0.9; PLK1 inh: -14; CYP2C9 inhib: -9; CYP2C19 inh: 10; PLK1 PBD inh: 19; CYP2C9 activ: 1.1

How did CCCCC1CCC(C(=O)NCc2ccc3c(c2)OCO3)CC1 (stereo not drawn) do in these assays?
CYP2C19 act: 0.9; PLK1 inh: -16; CYP2C9 inhib: 39; CYP2C19 inh: 12; PLK1 PBD inh: -4; CYP2C9 activ: 0.6

What do the screens show for `Cc1ccc(-n2c(SCC(=O)Nc3cc(C)on3)nc3c(c2=O)SC(C)C3)cc1` (stereo not drawn)?
CYP2C19 act: 0.8; CYP2C9 inhib: 34; CYP2C19 inh: 18; CYP2C9 activ: 0.7

Results for C#CC(CC)(CC)NC(=O)c1c(C)noc1C ?
CYP2C19 act: 1; CYP2C9 inhib: -6; CYP2C19 inh: 4; CYP2C9 activ: 1.1

What do the screens show for `COc1ccccc1N1C(=O)c2ccccc2NC1c1ccncc1` (stereo not drawn)?
CYP2C19 act: 0.6; PLK1 inh: 7; CYP2C9 inhib: 56*; CYP2C19 inh: 39; PLK1 PBD inh: -5; CYP2C9 activ: 0.4

How did CCCCn1c(=O)c2ccccc2c2ccccc2c1=O do in these assays?
CYP2C19 act: 0.2; PLK1 inh: -6; CYP2C9 inhib: 72*; CYP2C19 inh: 82*; PLK1 PBD inh: 0; CYP2C9 activ: 0.3

What do the screens show for `Cc1cccc(Oc2cc(N)cc([N+](=O)[O-])c2)c1`?
CYP2C19 act: 0.4; PLK1 inh: -14; CYP2C9 inhib: 34; CYP2C19 inh: 60*; PLK1 PBD inh: -17; CYP2C9 activ: 0.7
